# Hit rate of the full screen: of about 48,000 compounds, about 13,000 (27%) showed an effect of 50% or more. This is one part of the list.
# System: Wolbachia pipientis
# Assay: Anti-Wolbachia Cell-Based Screen
# Format: functional
# Set-up: scale not given: in the data most compounds retested in dose-response had high values
# Conditions: 5 µM
row,Structure (SMILES),Percent Effect [%]
1,CC(C)OC(=O)N1CCC(c2nnc(Cn3ccnc3)n2C)CC1,96.34
2,CN(C)c1cncc(C2CCCN(c3cnccn3)C2)n1 (configuration not stated),69.21
3,O=C(CCc1ccc(OC(F)(F)F)cc1)N1CCCS1(=O)=O,14.48
4,CCCOCCCNc1nccc(-c2cn(C)nc2C)n1,-3.491
5,CC(CCNC(=O)NCCNc1cnccn1)c1ccccc1 (configuration not stated),0.7277
6,Cn1cc(C2CCCN2C(=O)Cn2ccc3ccc(Cl)cc32)cn1 (configuration not stated),-41.07
7,CCN(C)C(=O)c1cc(-c2ccn(C(C)C)n2)n2ccccc12,6.69
8,CN(Cc1cc2n(n1)CCCNC2)Cc1cc(-c2ccncc2)no1,4.022
9,COCC(=O)N1CCOC(c2ccc(N(C)C)cn2)C1 (configuration not stated),108.5
10,COCc1ccccc1C(=O)NS(=O)(=O)c1ccc2c(c1)CCC(=O)N2,-32.38
11,COCCN1CCO[C@@H]2CN(C(=O)Cc3ccc(F)cc3)CC[C@@H]2C1.O=C(O)C(F)(F)F,12.24
12,Cc1nc(CNC(=O)NC2CCN(c3ncccn3)CC2)cs1,78.89
13,CCc1ncncc1C(=O)Nc1ccc2ccn(CCN(C)C)c2c1,-10.28
14,O=C(O)C(F)(F)F.c1cnc(N2CCOCC3(C2)CN(c2nccs2)CCO3)nc1 (configuration not stated),-52.69
15,CCOCc1cnc2n1CCN(C(=O)Cc1ccco1)C2C (configuration not stated),-11.07
16,Cc1ccc(C(=O)N2CCN(Cc3ccsc3)CC2)n1C,-3.003
17,CN(C)C(C(=O)N1CCCC1)c1ccccc1F (configuration not stated),1.504
18,COc1ccc(OC)c(CCC(=O)Nc2cc(C)n[nH]2)c1,-33.89
19,COc1c(CNC2CCc3ccccc32)c(C)nn1C (configuration not stated),132.3
20,CC(C)(C)C(=O)NC[C@H]1Cn2c(-c3ccccc3)cnc2CO1,-8.442
21,Cc1cnn(CC2CCCN2CC(=O)N(C)Cc2cnn(C)c2)c1 (configuration not stated),-0.6585
22,CC(=O)N1CC(=O)N(c2cnn(C)c2)CC12CCN(Cc1cccs1)C2.O=C(O)C(F)(F)F (configuration not stated),106.8

row,Structure (SMILES),Percent Effect [%]
1,CN(C)Cc1nnc(C2CCN(c3ncccn3)CC2)n1C1CC1,-3.805
2,CC(=O)N1CCC2(CC1)CN(C(=O)c1cccc3[nH]ccc13)C2,7.707
3,Cc1nccn1C1CCCN(C(=O)c2cc3ccccc3[nH]2)C1 (configuration not stated),-11.12
4,CCN(C)S(=O)(=O)N1CCC(C(O)c2ccc(Cl)cc2)CC1 (configuration not stated),1.239
5,CCc1ncc(C(=O)N2CCOCC2CC(=O)c2ccccc2)s1 (configuration not stated),-7.731
6,Cc1ccc(CNCC2CCCn3ccnc32)s1 (configuration not stated),-4.636
7,Cc1[nH]ncc1CCCNC(=O)Nc1ccc(S(C)(=O)=O)nc1,0.4286
8,CCCc1noc(CNc2ccc(C(=O)N3CCCC3)cc2C)n1,101
9,Cc1cc(C)c2c(c1)C(NCc1nnc3n1CCC3)CCCO2 (configuration not stated),-14.27
10,COc1cc(F)c(S(=O)(=O)NCc2ccnc(N(C)C)n2)cc1OC,0.6803
11,CCCc1nc(C)cc(N2CCC3(CCC(=O)N(CC(N)=O)C3)CC2)n1,1.453
12,CC(C)(CNC(=O)C1CCCN(C(N)=O)C1)c1cccc(Cl)c1 (configuration not stated),-3.245
13,Cc1ccc(-c2nc(C3CCN(C(=O)c4ccnn4C)CC3)no2)cn1,110.8
14,CCc1ccc(C(=O)N(CC)Cc2ccoc2)cc1S(C)(=O)=O,18.17
15,CN(Cc1cccnc1)C[C@H]1OC[C@@H]2CCN(c3ncccn3)C[C@@H]21,-26.32
16,Cc1nc2c(c(N[C@@H](CO)C(N)=O)n1)Cc1ccccc1OC2,104.3
17,Cc1ccc(F)cc1NS(=O)(=O)c1cc2c(c(C(=O)O)c1)OCCO2,117.8
18,Cc1ccc(F)cc1-n1c(COC(C)C)n[nH]c1=O,6.19
19,Cn1cnc(S(=O)(=O)NCC2(O)CCOc3ccccc32)c1 (configuration not stated),-16.89
20,Cc1noc(C)c1-c1n[nH]c2c1CN(S(=O)(=O)c1cccnc1)CC2,2.189
21,Cc1cccc(CC(=O)N2CCCC(c3n[nH]c4nccnc34)C2)c1 (configuration not stated),102.4
22,CC(=O)c1ccc(C(=O)NCC2Cc3ccccc3O2)s1 (configuration not stated),-26.22

row,Structure (SMILES),Percent Effect [%]
1,C1CCC(CSc2nnnn2C2CC2)OC1 (configuration not stated),-5.592
2,CC(C)N(CC(N)=O)Cc1csc(-c2ncccn2)n1,8.567
3,Cc1cc(NC(=O)CCc2ccsc2)n(C)n1,5.21
4,O=C(Cc1c[nH]c2ccccc12)NCC1CCN(Cc2c[nH]cn2)C1 (configuration not stated),-4.859
5,O=C(NC1CCN(c2cccc(C(F)(F)F)n2)CC1)C1CC1,-2.588
6,Cc1ccc(C(=O)NCCC2CN(c3cnn(C)c(=O)c3)CCO2)s1 (configuration not stated),76.89
7,CN(C)C(=O)COc1ccccc1CNC1CCc2ncnn2C1 (configuration not stated),-0.6489
8,CCNC(=O)N1CCC2(CC1)CCn1c(-c3cccc(OC)c3)cnc12,-4.783
9,CCC(CO)N(Cc1ccsc1)Cc1ccccc1C(=O)O (configuration not stated),6.266
10,COc1ncc(C2(O)CCN(Cc3c(F)cccc3F)CC2)c(OC)n1.Cl,1.004
11,CC(=O)c1cc(C(=O)N2CCC3(CC2)Nc2ccccc2NC3=O)cs1,16.29
12,CC(C)(O)c1cn(C2CCN(C(=O)CCC3CCCC3)CC2)nn1,7.362
13,NC(=O)COc1ccc(C(=O)NCCc2ccco2)cc1,-0.9721
14,CCOC(=O)CN1C(=O)CN(S(C)(=O)=O)CCC(OC)c2ccccc21 (configuration not stated),83.87
15,Cc1cc(C)cc(C2(C(=O)N3CCCC(n4cncn4)C3)CC2)c1 (configuration not stated),4.808
16,CC(C)(C)c1n[nH]cc1CN1CCc2nc3ccsc3c(=O)n2CC1,-17.99
17,O=C(CSCc1ccccn1)NCC1CCN(C2CC2)C1 (configuration not stated),21.4
18,CC1CCc2nc(O)c(C(=O)NCc3ccccc3F)cc2C1 (configuration not stated),-2.667
19,Cc1ccc(CN2C[C@@H]3CCCO[C@@H]3[C@H](NS(C)(=O)=O)C2)o1.O=C(O)C(F)(F)F,-4.883
20,O=C(N[C@H]1CN(Cc2ccsc2)[C@@H]2CCCO[C@H]12)C1CC1.O=C(O)C(F)(F)F,106.9
21,CNS(=O)(=O)Cc1ccc(CNC(=O)c2ccccn2)cc1,102.4
22,Cc1ccc2cc(CN(C)Cc3ncc[nH]3)c(=O)[nH]c2c1,-0.6566

row,Structure (SMILES),Percent Effect [%]
1,c1cc2n(n1)CC(CNCc1ccc(OC3CCCC3)nc1)CN2 (configuration not stated),90.58
2,COc1ccc2c(c1)CCCC2CC(=O)NCC(=O)O (configuration not stated),-14.49
3,O=C(NC1CC1)C1CCc2nnc(C3CC3)n21 (configuration not stated),105.6
4,O=C(CNCc1ccccc1Cn1cccn1)Nc1cnccn1,109.9
5,CCC(CC)NC(=O)c1ccc2c(c1)C(c1nc[nH]n1)CN2S(C)(=O)=O (configuration not stated),-0.8083
6,Cc1ccc(CS(=O)(=O)NCc2ccco2)cc1,3.7
7,CN(C)Cc1ccnc(C2CCCN2Cc2ccc(F)cn2)n1 (configuration not stated),110.9
8,Cc1nonc1CC(=O)N1CCC2(CCCN(C3CCOCC3)C2=O)C1 (configuration not stated),111.8
9,COCC(=O)N1CC[C@]2(O)CCN(C(=O)CCc3ccsc3)C[C@@H]2C1,120
10,CC(NS(=O)(=O)N(C)C)c1cccc(-n2cccn2)c1 (configuration not stated),-7.408
11,CC1(C)CNC(=O)c2nc(C3CCN(C(=O)C4CC4)CC3)[nH]c2C1,-1.461
12,Cc1cc(C)n2c(CCCNS(=O)(=O)c3ccccc3)nnc2n1,105.2
13,CCn1ccnc1CN1CCN(CC(O)Cn2cccn2)CC1 (configuration not stated),-2.692
14,COc1ccccc1CN1CCCCC1c1n[nH]cc1-c1cc(C)no1.Cl (configuration not stated),107.2
15,Cc1ccccc1C(C#N)NC(=O)c1cccc2c1OCCO2 (configuration not stated),0.1196
16,CN1C[C@@H](F)[C@@H](OCc2nc3ccccc3[nH]2)C1,-2.12
17,CC(NC1(CNC(=O)C(C)(C)C#N)CCOCC1)c1ccccc1 (configuration not stated),-5.654
18,CN(Cc1ccc(-n2cccn2)cc1)Cc1cnc(N(C)C)nc1,-6.821
19,Cn1cc(CN2CCCC(CCc3ccc(F)c(F)c3)C2)cn1 (configuration not stated),-4.852
20,CC(=O)c1c(F)cccc1N1CCC(Cc2cccnc2)CC1,-2.782
21,COc1ccc(OC)c(NC(=O)CSc2ccc3nncn3n2)c1,92.9
22,CC(=O)N1CC(=O)N(c2cnn(C)c2)CC12CCN(Cc1nccs1)C2 (configuration not stated),-3.662

row,Structure (SMILES),Percent Effect [%]
1,CC(=O)N[C@H]1CCN(c2nc(C)nc3c2c(C)nn3C)C1,-0.02014
2,CN(Cc1ccsc1)C(=O)c1cccc(F)c1,7.751
3,Cc1noc(C)c1CN1CC2(CCN(C(=O)c3cscn3)CC2)CC1=O,4.447
4,Cc1nnc(CN(C)CCCOc2cccc(Cl)c2)o1,-9.851
5,CC(NCc1cccnc1)c1cc2c(cc1Br)OCCO2 (configuration not stated),-3.161
6,COC(=O)c1cccc(NS(=O)(=O)c2cnc(NC(C)=O)s2)c1,20.99
7,CCOC(=O)NCCNC(=O)c1cc(Br)cn1C(C)C,-7.035
8,CC(Cn1ccnc1)NC(=O)C1(c2ccc(F)cc2)CC1 (configuration not stated),6.075
9,CCN(CC)C(=O)NCCc1ccn(-c2ccccc2)n1,134.9
10,Cc1ccc(C(=O)NCCCn2cccn2)c(=O)[nH]1,22.25
11,CC(C)CC(O)C1CCN(C(=O)c2ccc(C(F)(F)F)nc2O)CC1 (configuration not stated),-33.24
12,CC(C)(CNC(=O)c1ccc(Cl)o1)NC(=O)OC(C)(C)C,-6.326
13,NC(=O)CN1CCC(NC2CSCCc3ccccc32)CC1 (configuration not stated),-6.664
14,O=c1n(CCSCc2ccccc2Cl)nc2ccccn12,6.647
15,c1cc(CN2CCC(n3cc(CN4CCCC4)nn3)CC2)cs1,0.307
16,COc1ccc2cc(C3CN(C(=O)N(C)C)CCO3)ccc2c1 (configuration not stated),8.393
17,CCOc1ncccc1Cn1cc(-c2cncnc2)nn1,-4.97
18,O=C(CCn1cncn1)NCC(c1ccco1)N1CCCCC1 (configuration not stated),106.2
19,Cc1nc(-c2cccc(N3CCC(N4CCCC4)CC3)c2)cs1,-1.882
